A selection: hits, their analogues and other compounds. The true share with any hit is near 3.9%.
VDR inhibitor: blocks the human vitamin D receptor | actives 0.93% (n = 400,000) | P11473 | AID 504847 | Potency, µM, for the others: max response, negative = inhibition, usual class: inhibitors | VDR-SRC2-3 peptide fluorescence polarization, 2 h; further: on the % scale 0 is the no-effect control and ±100 the full control effect
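VDR–SRC2-3 interaction, FP format. Cmpds 23 nl via pintool, brief spin, 2 h ambient incubation.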
PLK1 PBD inh: PLK1 (human) polo-box domain binding inhibition | Plk1 PBD binding of FITC phosphopeptide, fluorescence polarization | Potency, µM, without a hit: max response, negative = inhibition, hits mostly inhibitors | actives 2.8% (n = 360,000) | AID 720504; further: series mostly up to about 57 µM; on the % scale 0 is the no-effect control and ±100 the full control effect; nearly all actives have a fitted effect of over 65% in size
Target sequence (P53350 whole entry, looked up, the tested form may be a part): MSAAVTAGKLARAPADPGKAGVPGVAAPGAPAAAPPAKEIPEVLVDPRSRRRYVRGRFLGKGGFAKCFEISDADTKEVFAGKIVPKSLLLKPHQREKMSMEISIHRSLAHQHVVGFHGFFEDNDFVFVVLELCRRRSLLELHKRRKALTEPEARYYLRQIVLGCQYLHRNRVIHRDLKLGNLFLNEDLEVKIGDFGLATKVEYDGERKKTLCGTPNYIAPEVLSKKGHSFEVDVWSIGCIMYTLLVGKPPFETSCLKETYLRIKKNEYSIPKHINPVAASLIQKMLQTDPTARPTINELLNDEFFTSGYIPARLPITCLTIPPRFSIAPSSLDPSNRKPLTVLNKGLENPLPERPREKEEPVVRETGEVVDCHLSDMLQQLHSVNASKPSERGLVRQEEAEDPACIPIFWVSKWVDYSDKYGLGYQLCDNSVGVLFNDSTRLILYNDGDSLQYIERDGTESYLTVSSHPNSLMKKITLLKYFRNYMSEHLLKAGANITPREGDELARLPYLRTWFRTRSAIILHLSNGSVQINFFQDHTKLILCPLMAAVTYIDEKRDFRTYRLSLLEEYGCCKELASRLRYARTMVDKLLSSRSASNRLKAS
Tb PFK block: blocks T. brucei phosphofructokinase. actives 0.17% (n = 330,000). T. brucei PFK, ADP-Glo luminescence. Potency, µM (highest dose often 57.5 µM), without a hit: at the top dose activity, negative = inhibition, actives largely listed as inhibitors. O15648;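 further: 0% = uninhibited 1x PFK enzyme wells and -100% = no-enzyme wells; nearly all actives have a fitted effect of over 60% in size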
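ADP-Glo luminescence quantified ADP after 45 min at room temperature, with 1.25 nM T. brucei PFK, 0.1 mM ATP and 0.5 mM fructose-6-phosphate in pH 8.0 TEA buffer. qHTS titrations up to 57 µM; curves classified by quality.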
BRCA1 expr act: increases BRCA1 expression | MCF7-BRCA1-FFLuc reporter, luminescence, 48 h; response scale: scaled: vehicle 0%, 10 µM genistein 100% | Potency, µM (doses to about 46.1 µM), for inactives: at the top dose activation, hits mostly activators | actives 1.1% (n = 380,000); further: nearly all actives have a fitted effect of over 80% in size
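48 h compound treatment of MCF7-BRCA1-FFLuc cells (phenol-red free MEM, 37 °C), then 15 min with luciferase substrate and luminescence imaging.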
Active calls of the source: *; ! = a repeat was not active. The call rests on the fitted dose curve; in most records, active means well fitted curve in the direction sought with a large enough effect; inconclusive means small, poorly fitted or top-dose-only effect, or another doubt; inactive means no such curve, though single readings can be large; an effect the other way counts as inactive or inconclusive. Potency means the concentration at half of the fitted maximal effect.

For O=C(CSc1nc(-c2ccc(Cl)cc2)[nH]c(=O)n1)Nc1cccc(Cl)c1 the results were VDR inhibitor -17%, PLK1 PBD inh 24µM*, Tb PFK block -2% and BRCA1 expr act -10%.
For COC(=O)N1CCN(C(=O)Cc2ccc(Cl)c(Cl)c2)C(CN2CCCC2)C1 (centres undefined) the results were VDR inhibitor -15% and Tb PFK block -20%.
`CCN(CC)C(=O)c1ccc(NC(=O)c2cccc(F)c2)cc1` gave VDR inhibitor -10%, PLK1 PBD inh 0%, Tb PFK block -13% and BRCA1 expr act 11µM*.
Screening CSc1cccc(CNC(=O)C2CCC(=O)N(Cc3cccc(C(F)(F)F)c3)C2)c1 (centres undefined) returned VDR inhibitor -12%, PLK1 PBD inh -3%, Tb PFK block 0% and BRCA1 expr act inconclusive.
O=S(=O)(O)c1cc(O)ccc1O was read as VDR inhibitor -5%, PLK1 PBD inh -1%, Tb PFK block 19% and BRCA1 expr act 5%.
Screening O=C(O)c1cc(Oc2ccc([N+](=O)[O-])cc2)cc(Oc2ccc([N+](=O)[O-])cc2)c1 returned VDR inhibitor 45µM*.
For CCN(CC)C(=O)c1c(C)[nH]c(=S)c(C#N)c1-c1ccco1 the results were VDR inhibitor inconclusive, PLK1 PBD inh 2.7µM*, Tb PFK block -3% and BRCA1 expr act 0%.
Screening CCC(=O)Nc1ccc(C(=O)OCc2ccccc2Cl)cc1 returned VDR inhibitor 2%, PLK1 PBD inh 0%, Tb PFK block 1% and BRCA1 expr act 7.1µM*.
Screening C[N+](C)(C)CC#CCOC(=O)Nc1cccc(Cl)c1 returned VDR inhibitor 50µM*!, PLK1 PBD inh -13% and BRCA1 expr act 1%.
For COC(=O)COc1ccc(C(c2c(C)[nH][nH]c2=O)c2c(C)[nH][nH]c2=O)cc1 the results were VDR inhibitor -10%, PLK1 PBD inh inconclusive, Tb PFK block -20% and BRCA1 expr act -10%.
Screening CCOC(=O)[C@]12Cc3cc(OC)ccc3[C@H]1N(Cc1ccccc1)C(=O)c1cc(F)c(F)cc12 returned VDR inhibitor -7%, PLK1 PBD inh -12% and BRCA1 expr act -5%.
`c1cc2c(c(N3CCNCC3)c1)OCCO2` gave VDR inhibitor -2%.
CC(C)[C@H](NC(=O)[C@H](CCC(=O)O)NC(=O)[C@H](Cc1ccccc1)NC(=O)[C@H](C)NC(=O)[C@@H](N)Cc1ccc(O)cc1)C(=O)N[C@H](C(=O)NCC(N)=O)C(C)C was read as VDR inhibitor -3%.
Screening COc1cc(OC)c(OC)cc1/C=C1\C(=O)NC(=O)N(Cc2ccccc2)C1=O returned VDR inhibitor -14%, PLK1 PBD inh 2.7µM*, Tb PFK block -3% and BRCA1 expr act -2%.
For COCCCNC(=O)Cn1cc(/C=C2\C(=O)NC(=O)N(c3ccccc3F)C2=O)c2ccccc21 the results were VDR inhibitor inconclusive, PLK1 PBD inh inconclusive, Tb PFK block inconclusive and BRCA1 expr act -15%.
Screening ClC(Cl)(Cl)Cl returned VDR inhibitor 1%.
For O=C(c1ccccc1)c1cn(CC(=O)N2CCOCC2)c2ccccc12 the results were VDR inhibitor -1%, PLK1 PBD inh 24µM*, Tb PFK block 0% and BRCA1 expr act 10%.
CCCC(C)c1nnc(NC(=O)CCS(=O)(=O)c2ccccc2)s1 (centres undefined) was read as VDR inhibitor 25µM*, PLK1 PBD inh 4.7µM*, Tb PFK block inconclusive and BRCA1 expr act -42%.
Cc1cc(/C=C/c2cccc3sc(C)[n+](CCCCI)c23)ccc1N(CCCl)CCCl was read as BRCA1 expr act -31%.
Screening COC(=O)C(O)(c1ccc(NC(=S)NC(=O)c2ccc(Cl)cc2Cl)c(C)c1)C(F)(F)F (centres undefined) returned VDR inhibitor inconclusive, PLK1 PBD inh 21µM*, Tb PFK block 0% and BRCA1 expr act -30%.
Screening COCCNC(=O)Cn1cc(/C=C2\C(=O)NC(=O)N(c3ccccc3F)C2=O)c2ccccc21 returned VDR inhibitor 11%, PLK1 PBD inh 3µM*, Tb PFK block 21% and BRCA1 expr act -1%.
